Legend:
[1] = test system: Vero E6 infected with SARS-CoV-2; test: morphology score (similarity to uninfected cells); higher = more like uninfected cells; settings: 24 h
[2] = test system: Vero E6 infected with SARS-CoV-2; test: SARS-CoV-2 infection rate relative to infected DMSO; higher = more infection, active = 60 or less; settings: 24 h

| Compound | morphology score [1] | SARS-CoV-2 infection rate [2] |
| --- | --- | --- |
| O=C(NC(Cc1cc(=O)[nH]c2ccccc12)C(=O)O)c1ccc(Cl)cc1 (stereo unspecified) [rebamipide] (10 µM) | 0.0758 | 104% (inactive) |
| c1ccc(CN(CC2=NCCN2)c2ccccc2)cc1 [antazoline] (10 µM) | -0.22 | 112% (inactive) |
| C[n+]1c2cc(N)ccc2cc2ccc(N)cc21.Nc1ccc2cc3ccc(N)cc3nc2c1 [acriflavine] (0.833333 µM) | 0.32 | 108% (inactive) |
| CCC[S+]([O-])c1ccc2[nH]c(NC(=O)OC)nc2c1 (stereo unspecified) [albendazole-oxide] (10 µM) | 0.034 | 110% (inactive) |
| O=C(N[C@H]1CN2CCC1CC2)c1ccc(Cl)cc1 (10 µM) | -0.0585 | 99.5% (inactive) |
| O=C[C@H](O)[C@@H](O)[C@H](O)CO [xylose] (10 µM) | -0.0367 | 108% (inactive) |
| Cc1cc(C#N)cc(C)c1Oc1nc(Nc2ccc(C#N)cc2)nc(N)c1Br [etravirine] (10 µM) | 0.364 | 98% (inactive) |
| CC(C)c1nc(CN(C)C(=O)N[C@H](C(=O)N[C@@H](Cc2ccccc2)C[C@H](O)[C@H](Cc2ccccc2)NC(=O)OCc2cncs2)C(C)C)cs1 [Ritonavir] (10 µM) | 0.0318 | 95% (inactive) |
| COc1ccc(C(=O)N2CCCc3cc(C4=NNC(=O)SC4C)ccc32)cc1OC (stereo unspecified) (0.833333 µM) | -0.177 | 109% (inactive) |
| Cc1cc(Cn2nnc3c(-c4ccco4)nc(N)nc32)ccc1N [vipadenant] (10 µM) | 0.0562 | 110% (inactive) |
| CCCCCCCC(=O)N[C@H](CN1CCCC1)[C@H](O)c1ccc2c(c1)OCCO2 [eliglustat] (10 µM) | 0.2 | 92.5% (inactive) |
| N[C@@H](CCNCc1ccc(Cl)cc1)C(=O)N1CCCCC1 (10 µM) | -0.159 | 107% (inactive) |
| Cc1cn([C@H]2O[C@@H](CO)[C@H](O)[C@H]2F)c(=O)[nH]c1=O [clevudine] (10 µM) | -0.0291 | 107% (inactive) |
| CCCNC(C)(C)COC(=O)c1ccccc1 [meprylcaine] (10 µM) | 0.0721 | 102% (inactive) |
| NC(=O)c1noc([C@H](CCCC2CCCCC2)CC(=O)NO)n1 (10 µM) | 0.51 | 85% (inactive) |
| Cn1ncnc1[C@H]1c2n[nH]c(=O)c3cc(F)cc(c23)N[C@@H]1c1ccc(F)cc1 [talazoparib] (0.833333 µM) | -0.223 | 113% (inactive) |
| C[C@H](N)[C@H](O)c1ccc(O)c(O)c1 [levonordefrin] (10 µM) | 0.0723 | 94.5% (inactive) |
| O=C(O)CC/C=C\C[C@@H]1CO[C@H](c2ccccc2Cl)O[C@@H]1c1ccccc1O (racemic) (10 µM) | -0.000999 | 106% (inactive) |
| CN1C(=O)N(c2ccc(C#N)c(C(F)(F)F)c2)C(=O)[C@]1(CO)c1ccccc1 [GLPG0492-R-enantiomer] (10 µM) | -0.00354 | 104% (inactive) |
| C/C(=C\c1csc(C)n1)[C@@H]1C[C@@H]2O[C@]2(C)CCC[C@H](C)[C@H](O)[C@@H](C)C(=O)C(C)(C)[C@@H](O)CC(=O)O1 [epothilone-B] (0.833333 µM) | 0.00236 | 115% (inactive) |
| FC(F)(F)c1ccccc1-c1cc(C(F)(F)F)c2[nH]c(C3=NOC4(CCCCC4)C3)nc2c1 (10 µM) | -0.000445 | 104% (inactive) |
| Cc1cc(NC(=O)C2=C(O)c3ccccc3S(=O)(=O)N2C)no1 [isoxicam] (10 µM) | -0.111 | 108% (inactive) |
| CC(C)c1ccc2c(c1)CC[C@H]1[C@](C)(CN)CCC[C@]21C [lylamine] (0.833333 µM) | -0.00872 | 106% (inactive) |
| O=C(NC[C@H]1CN(c2ccc(N3CCOCC3=O)cc2)C(=O)O1)c1ccc(Cl)s1 [Rivaroxaban (Xarelto)] (10 µM) | 0.193 | 97.5% (inactive) |
| CN1CCN(C(=O)c2cc3cc(Cl)ccc3[nH]2)CC1 (10 µM) | -0.00911 | 111% (inactive) |
| CCOC(=O)c1ccccc1OC(N)=O [ethyl-2-(carbamoyloxy)benzoate] (10 µM) | -0.102 | 108% (inactive) |
| CC(C)(C)c1ccc(-c2nc3ccccc3[nH]2)cc1 (10 µM) | 0.557 | 64% (inactive) |
| O=[N+]([O-])/C=C/c1ccc2c(c1)OCO2 [3,4-methylenedioxy-beta-nitrostyrene] (10 µM) | 0.58 | 41% (active) |

— the supplement of paper PMC13380429
